In PubChem BioAssay (Tox21):
Records with an inconclusive call do not appear. A call without a number means that no potency is given here. Active and inactive are the calls of the source. The call rests on the fitted dose curve.

Biological target: Retinoic acid receptor RXR-alpha (Homo sapiens) (UniProt P19793)
Test: qHTS assay to identify small molecule agonists of the RXR signaling pathway (AID 1159527); further: nearly all actives have a fitted effect of over 35% in size
Settings: HEK293T RXRa-UAS-bla, beta-lactamase ratio, 16 h; series mostly up to 76.8 µM
From the text: U.S. Tox21 Program National Center for Advancing Translational Sciences [NCATS] NIH Chemical Genomics Center [NCGC] U.S. Environmental Protection Agency [EPA] National Institutes of Environmental Health Sciences [NIEHS] National Toxicology Program [NTP] U.S. Food and Drug Administration [FDA] Tox21 Assay Overview: The Retinoid X receptor (RXR), a nuclear hormone receptor expressed in liver, spleen, placenta, epidermis, central nervous system. These receptors are able to form homo and heterodimers with other nuclear receptors and due to this heterodimerizing ability, RXR functions as master regulators producing diverse physiological effects. Three subtypes of RXR exist; alpha, beta and gamma. Retinoid X receptor alpha (RXR-alpha) has potential roles in metabolic signaling pathways, skin alopecia, dermal cysts, cardiac development, insulin sensitization etc. Therefore screening environmental chemicals on RXR-alpha signaling can be used for the studies focused on such therapeutic applications. For quantification of RXR-alpha ligands signaling, GeneBLAzer RXR alpha-UAS-bla HEK 293T (Life Technologies, Carlsbad, CA) cells containing a beta-lactamase reporter-gene under control of Retinoid X receptor-alpha response element were used to screen Tox21 10K library.
Tox21 Assay Protocol Summary: RXR-alpha HEK 293T cells were dispensed at 2,000 cells/6 uL of assay medium containing 2% charcoal-stripped FBS using a Multidrop Combi (ThermoFisher Scientific, Waltham, MA) dispenser. The assay was performed in black wall/clear-bottom 1536-well plates (Greiner Bio-One North America Inc. Monroe, NC). 9-cis retinoic acid was used as a positive control in the agonist mode screen. After the assay plates were incubated at 37 C and 5% CO2 for 5 hr, 23 nL of compounds dissolved in DMSO, positive controls or DMSO only were transferred to the assay plate by a Pintool station (Kalypsys, San Diego, CA). The assay plates were incubated at 37 C and 5% CO2 for 16 hr. One uL of LiveBLAzer B/G FRET substrate (Life Technologies) was added using a Flying Reagent Dispenser (Aurora Discovery, San Diego, CA) and the plates were incubated at room temperature for 2 hr. Fluorescence intensity (405 nm excitation, 460/530 nm emission) was measured using an Envision plate reader (PerkinElmer, Shelton, CT).

Sequence of Retinoic acid receptor RXR-alpha (Homo sapiens) (P19793 whole entry, looked up): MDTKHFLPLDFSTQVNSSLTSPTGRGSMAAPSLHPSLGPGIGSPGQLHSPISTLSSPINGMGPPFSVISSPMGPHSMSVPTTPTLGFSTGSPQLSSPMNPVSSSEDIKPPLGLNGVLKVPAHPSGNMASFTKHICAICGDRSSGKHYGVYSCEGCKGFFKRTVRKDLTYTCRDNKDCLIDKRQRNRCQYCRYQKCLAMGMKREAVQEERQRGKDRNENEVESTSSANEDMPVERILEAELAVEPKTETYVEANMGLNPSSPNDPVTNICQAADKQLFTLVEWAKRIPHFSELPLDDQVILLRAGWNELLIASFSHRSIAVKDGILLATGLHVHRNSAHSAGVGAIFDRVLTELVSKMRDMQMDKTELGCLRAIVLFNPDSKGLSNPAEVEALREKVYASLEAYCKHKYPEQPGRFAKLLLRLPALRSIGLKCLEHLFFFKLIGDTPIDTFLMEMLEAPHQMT

Compound	Potency
O=[N+]([O-])/N=C1\NCCN1Cc1ccc(Cl)nc1	inactive
Cc1ccc([N+](=O)[O-])cc1	inactive
CCCCOCC1CO1 (stereo not given)	inactive
COC(=O)Nc1nc2ccccc2[nH]1	inactive
N#CC(c1ccccc1)c1ccccc1	inactive
Clc1ccccc1-c1nnc(-c2ccccc2Cl)nn1	inactive
CCC/C=N/O	inactive
COP(=O)(NC(C)=O)SC (stereo not given)	inactive
COc1ccc(C=O)cc1OC	inactive
NN=C(N)N	inactive
C[C@]12CC[C@H]3[C@@H](CCC4=CC(=O)CC[C@@H]43)[C@@H]1CC[C@@H]2O	inactive
CC(C)(O)C#N	inactive
CSc1nc(NC(C)C)nc(NC(C)C)n1	inactive
c1ccc2c(c1)Nc1ccccc1S2	inactive
[Cl-].[Cl-].[Cl-].[Fe+3]	inactive
O=P(OCCCl)(OCCCl)OCCCl	inactive
Cl	inactive
Cn1c(-c2ccccc2)cc(-c2ccccc2)[n+]1C	inactive
CNC(=O)CSP(=S)(OC)OC	inactive
ClC(Cl)(Cl)c1ccccc1	inactive

Compound	Potency
CNC(=O)Oc1cccc2c1OC(C)(C)C2	inactive
Nc1ccc([N+](=O)[O-])cc1N	inactive
Nc1ncn[nH]1	inactive
CCC1(c2ccc(N)cc2)CCC(=O)NC1=O (stereo not given)	inactive
O=NN(c1ccccc1)c1ccccc1	inactive
Cc1cccc(N=Nc2ccc(N(C)C)cc2)c1	inactive
CC(C)CON=O	inactive
ClC(Cl)(Cl)Br	inactive
CCOP(=S)(OCC)SCSC(C)(C)C	inactive
COP(=S)(OC)Oc1ccc(S(=O)(=O)N(C)C)cc1	inactive
C=C(C)C#N	inactive
Nc1ccc2ccccc2c1	inactive
CN(C)c1nc(=O)n(C2CCCCC2)c(=O)n1C	inactive
S=c1[nH]c2ccccc2[nH]1	inactive
O=C1Nc2ccc(Cl)cc2C(c2ccccc2)=NC1O (stereo not given)	inactive
CCCCOC(=O)COC(=O)c1ccccc1C(=O)OCCCC	inactive
CCOS(=O)(=O)OCC	inactive
CCCCCCCCCCCCCl	inactive
O=S(=O)(O)C(F)(F)C(F)(F)C(F)(F)C(F)(F)C(F)(F)C(F)(F)C(F)(F)C(F)(F)F	inactive
CCC(=O)Nc1ccc(Cl)c(Cl)c1	inactive
